PAFAH2 FP inh: PAFAH2 enzyme inhibitors, primary screen, biochemical, fluorescence polarization, human; recombinant PAFAH2, FP-rhodamine activity probe; AID 492956, 2010; inhibition, % at 3.39 µM; 0.99% of 340,000 active;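 active means inhibition above the mean over all tested compounds plus 3 SD, cut at about 30% in these data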;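 further: inhibitors block probe labeling of enzyme so polarization drops; 0% = enzyme with DMSO and 100% = wells lacking PAFAH2 protein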
pPAFAH FP inh: pPAFAH enzyme inhibitors, primary screen, biochemical, fluorescence polarization, human. Platelet-activating factor acetylhydrolase (Homo sapiens), Q13093. recombinant pPAFAH, FP-rhodamine probe fluorescence polarization. inhibition, % at 3.39 µM. 1.5% of 330,000 active. AID 463082, 2010;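 active means inhibition above the mean inhibition across the screen plus 3 SD, cut at about 25% in these data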;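 further: inhibitors block binding of the rhodamine activity-based probe so polarization drops; 0% = enzyme with DMSO and 100% = wells lacking pPAFAH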
Target sequence (Q13093 whole entry, looked up): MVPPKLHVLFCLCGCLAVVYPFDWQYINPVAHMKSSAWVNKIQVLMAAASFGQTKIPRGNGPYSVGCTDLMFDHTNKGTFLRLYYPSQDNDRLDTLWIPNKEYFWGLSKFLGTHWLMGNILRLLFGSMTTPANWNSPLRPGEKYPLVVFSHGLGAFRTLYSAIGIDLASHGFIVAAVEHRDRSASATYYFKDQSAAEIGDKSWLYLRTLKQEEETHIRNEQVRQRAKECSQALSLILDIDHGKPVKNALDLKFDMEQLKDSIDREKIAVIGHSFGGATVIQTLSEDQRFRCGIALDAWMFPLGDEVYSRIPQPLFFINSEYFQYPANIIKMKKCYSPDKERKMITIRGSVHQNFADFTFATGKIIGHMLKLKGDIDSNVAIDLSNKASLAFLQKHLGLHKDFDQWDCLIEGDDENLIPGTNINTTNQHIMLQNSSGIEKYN
PAFAH1B2 FP inh: PAFAH1B2 enzyme inhibitors, primary screen, biochemical, fluorescence polarization, human; inhibition, % at 3.39 µM; 1.2% of 340,000 active; recombinant PAFAH1B2, FP-rhodamine activity probe;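 active means inhibition above the mean of all tested compounds plus 3 SD, cut at about 24% in these data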;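 further: 0% = enzyme with DMSO and 100% = wells lacking PAFAH1B2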
EBNA-1 inhibitor: EBNA-1 DNA-binding inhibitors, primary screen, biochemical, fluorescence polarization; inhibition, % at 14.8 µM; 0.34% of 300,000 active; AID 1950, 2009; in the data active means inhibition above about 28%
ZTA DNA inh: blocks Epstein-Barr virus ZTA, an EBNA-1 counter-screen | ZTA-DNA binding, fluorescence polarization | 0.15% of 320,000 active | inhibition, % at 11 µM | P03206; in the data active means inhibition above about 33%
PAFAH1B3 FP inh: PAFAH1B3 enzyme inhibitors, primary screen, biochemical, fluorescence polarization, human; Platelet-activating factor acetylhydrolase IB subunit alpha1 (Homo sapiens), Q15102; recombinant PAFAH1B3, FP-rhodamine probe; inhibition, % at 3.39 µM; 0.28% of 340,000 active; AID 492972, 2010;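 active means inhibition above the screen-wide average of all tested compounds plus 3 SD, cut at about 25% in these data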;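 further: 0% = enzyme with DMSO only and 100% = wells lacking PAFAH1B3 protein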
Target sequence (Q15102 whole entry, looked up): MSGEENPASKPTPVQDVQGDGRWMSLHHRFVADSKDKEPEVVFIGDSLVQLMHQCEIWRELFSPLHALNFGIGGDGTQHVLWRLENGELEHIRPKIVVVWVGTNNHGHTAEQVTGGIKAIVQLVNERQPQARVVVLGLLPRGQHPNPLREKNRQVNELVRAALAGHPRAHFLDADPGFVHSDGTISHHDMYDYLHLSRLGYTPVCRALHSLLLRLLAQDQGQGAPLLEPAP
PAFAH2 confirm: PAFAH2 enzyme inhibitors, confirmation, biochemical, fluorescence polarization, human | shares compounds with PAFAH2 FP inh | recombinant PAFAH2, FP-rhodamine activity probe | inhibition, % at 3.39 µM | 65% of 2,300 active | AID 493030, 2011;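 active means mean inhibition over three repeats above a set limit taken from the earlier primary screen, cut at about 30% in these data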;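 further: inhibitor blocks binding of rhodamine activity probe so polarization falls; 0% = enzyme with DMSO and 100% = wells lacking PAFAH2 protein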
An asterisk follows results filed as active; . = not tested or not shown. Most compounds without a hit are left out; they make up all but 2.9% or so of the library.

SMILES	PAFAH2 FP inh	pPAFAH FP inh	PAFAH1B2 FP inh	EBNA-1 inhibitor	ZTA DNA inh	PAFAH1B3 FP inh	PAFAH2 confirm
O=C(COC(=O)c1ccccc1F)NC1CC1	30.5*	7.2	5.2	.	-3.6	6.6	28.2
Cc1ccc(C(=O)OCC(=O)NCc2ccco2)cc1C	58.6*	5.1	3.9	.	5.4	4.0	34.5*
CN1CCN(c2nc(-c3ccc(Cl)cc3Cl)nc3ccccc23)CC1	-0.6	5.4	4.0	8.3	-5.2	2.8	.
COc1ccc(Cl)cc1C(=O)Nc1ccc(NC(C)=O)cc1	4.8	-2.3	-5.0	-11.8	2.7	8.4	.
Cc1nn(C2CCS(=O)(=O)C2)c(Cl)c1/C=C/C(=O)OCC(=O)Nc1ccccc1[N+](=O)[O-] (centres undefined)	75.2*	5.5	3.9	-7.8	-8.3	1.2	74.0*
CCc1sc(C(=O)Nc2ncccc2O)cc1C	30.4*	.	1.9	.	.	4.3	26.6
Cc1ccc(CSCC(=O)N2CCCC2)cc1	-1.3	-3.5	5.6	-3.8	-0.9	6.4	.
O=C(COC(=O)c1c(F)cccc1Cl)NC1CCCCC1	65.7*	.	3.2	.	.	5.0	48.2*
CCOc1ccc(C(=O)OCC(=O)Nc2ccc(SC(F)F)cc2)cc1OCC	80.1*	10.9	-0.2	-4.5	9.5	-2.0	77.1*
Cc1cccc(N2CCN(C(=O)c3ccc4nccnc4c3)CC2C)c1 (centres undefined)	-3.3	-0.2	1.3	.	.	6.9	.
O=S(=O)(c1cccs1)N1CCC2(CC1)OCCN2S(=O)(=O)c1ccccc1	20.9	1.8	13.1	-3.5	-14.7	14.8	.
O=C(CCc1nnc2ccc(NCc3ccccc3)nn12)NC1CCCCC1	-4.2	0.0	-3.1	-2.2	-28.6	-7.7	.
CCOC(=O)/C=C(\C)Sc1cc(=O)oc2ccccc12	3.8	-0.9	11.1	2.1	2.9	8.7	.
Cc1ccc2[nH]c(O)c(N=Nc3nc4ccccc4s3)c2c1	55.2*	0.0	5.4	-3.5	-6.8	-2.5	35.6*
O=c1[nH][nH]c(C(F)(F)F)c1C=Nc1ccccc1	2.2	0.6	7.4	3.6	-2.3	6.9	.
CC(C)C(=O)NC(c1cccc([N+](=O)[O-])c1)c1ccc2cccnc2c1O (centres undefined)	2.5	14.5	3.8	-6.8	12.2	13.9	.
CCN1CCN(C(=O)C(Cc2ccccc2)NC(=O)c2ccc(Cl)c(S(=O)(=O)N(C)C)c2)CC1 (centres undefined)	4.7	5.0	0.6	.	.	5.9	.
CC(=O)N1CCN(S(=O)(=O)c2ccc(S(=O)(=O)NC3CC3)cc2)CC1	3.0	7.2	-1.1	-9.6	0.0	5.8	.
O=S(=O)(Cc1ccccc1)N1CCn2c(nc3ccccc32)C1	5.7	1.1	2.3	3.1	-5.0	6.8	.
CN(C(=O)COC(=O)c1ccc2c(c1)OCCO2)C1CCCCC1	68.9*	.	2.2	.	.	1.3	61.1*
Cc1ccc(-n2c(Cc3cccn3C)nnc2SCC(N)=O)cc1	-14.0	22.6	3.8	1.9	-0.7	2.2	.
Cc1nn(C2CCS(=O)(=O)C2)c(C)c1C=O (centres undefined)	-4.9	0.0	1.0	-8.6	-17.9	7.3	.
COc1ccc(CCNC(=O)COC(=O)c2cccs2)cc1	43.8*	.	-1.0	.	.	1.3	33.8*
CC(C)(C)c1ccc(C(=O)OCC(=O)NCc2ccco2)cc1	55.0*	18.7	11.0	.	1.6	11.5	56.5*
CCOC(=O)c1c(C)oc2cc(Br)c(O)c(Br)c12	42.7*	8.1	1.2	-2.8	9.8	3.9	31.3*
SMILES	PAFAH2 FP inh	pPAFAH FP inh	PAFAH1B2 FP inh	EBNA-1 inhibitor	ZTA DNA inh	PAFAH1B3 FP inh	PAFAH2 confirm
COc1ccc(C(=O)O/N=C(/c2ccccc2)c2ccncc2)cc1	78.0*	5.0	-2.4	2.3	12.7	2.8	70.6*
CN1CCN(C(=O)c2cc(Cl)ccc2NC(=O)c2ccc(Cl)cc2Cl)CC1	5.7	-0.4	0.7	14.3	1.7	8.6	.
COc1ccc(CCNc2nc(-c3ccc(F)cc3)c(CC(=O)O)s2)cc1OC	-11.6	3.7	-4.3	10.2	1.3	-1.4	.
CCOc1ccc(NC(=O)COC(=O)CC2CCCCC2)cc1	44.6*	15.9	3.0	.	7.4	-3.3	40.7*
COc1ccc(CNc2oc(-c3cccc4ccccc34)nc2C#N)cc1	-7.2	-1.1	-2.6	6.8	-9.1	1.8	.
CC(=O)N1CCCc2cc(S(=O)(=O)N3CCCC(C(=O)NCc4ccccc4Cl)C3)ccc21 (centres undefined)	3.2	7.3	3.2	-4.1	4.8	3.2	.
O=C(COC(=O)CC1CCCC1)Nc1ccc(Cl)cc1	80.0*	.	1.1	.	.	-2.3	74.2*
CC(C)(C)c1ccc(C(=O)NC2CCN(Cc3ccccc3)CC2)cc1	6.8	15.6	0.8	8.0	0.4	3.6	.
O=C1CCc2ccccc2N1	3.5	6.0	4.8	8.2	11.7	-3.8	.
C[C@H](CO)N1C[C@H](C)[C@@H](CN(C)C(=O)Nc2ccc3c(c2)OCO3)Oc2ccc(NC(=O)Cn3cnnn3)cc2C1=O	6.3	-3.8	4.5	.	.	9.5	.
COc1ccccc1CC(=O)Nc1cc(Cl)ccc1O	83.0*	3.1	4.4	7.8	17.8	3.8	80.3*
Cc1ccsc1C(=O)OCC(=O)N(C)C1CCCCC1	35.9*	3.0	13.2	.	.	2.9	17.2
O=C(O)/C(=C\c1ccccc1OC(F)F)c1ccc(-c2ccccc2)cc1	49.1*	13.2	-4.3	5.9	10.6	2.6	40.1*
COc1cccc(/C=C/C(=O)OCC(=O)Nc2cccc(S(=O)(=O)NC3=NCCCCC3)c2)c1	50.1*	-0.6	5.3	.	.	8.1	41.9*
CCN(CC)S(=O)(=O)c1cccc(NC(=O)COC(=O)C2=COCCO2)c1	30.2*	5.6	9.1	.	-3.7	14.6	10.9
Cc1ccsc1C(=O)OCC(=O)NCCNC(=O)COC(=O)c1sccc1C	2.3	3.2	2.6	-5.6	-6.7	-1.6	.
O=C(Cc1ccc(-c2ccccc2)cc1)Nc1ncccc1O	32.3*	20.6	1.7	1.3	4.9	0.9	23.5
CC(C)(C)NC(=O)C(c1ccccn1)N(C(=O)C1CSC(=O)C1)c1ccc(F)cc1 (centres undefined)	-2.6	2.1	7.8	2.2	-1.8	0.2	.
Cc1ccc(Cl)cc1NC(=O)CSc1sc2c(O)cc(=O)[nH]c2c1C#N	9.4	20.4	6.9	1.5	-2.8	18.5	.
C=CCn1c(C)cc(C(=O)COC(=O)/C=C/c2c(C)nn(C3CCS(=O)(=O)C3)c2Cl)c1C (centres undefined)	52.5*	5.5	-3.9	0.8	-0.1	2.1	42.7*
O=C(N/N=C/c1ccc(-c2ccccc2Cl)o1)c1ccccc1	0.8	5.3	1.3	-0.8	4.2	0.6	.

Screening results deposited in PubChem by The Scripps Research Institute Molecular Screening Center.
